# An excerpt weighted towards active compounds, which were near 5.9% of everything screened.
# Gal4-VP16 FLuc: VP16 counterscreen qHTS for inhibitors of ROR gamma transcriptional activity. Drosophila S2 Gal4-VP16 UAS-luciferase, luminescence, 20 h. Potency, µM (doses to about 53.6 µM), actives largely listed as inhibitors. 310,000 tested, 3.5% active. AID 2546, 2010;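 also: Gal4-VP16 expression switched on by copper sulfate through the metallothionein promoter; nearly all actives have a fitted effect of over 50% in size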
# GLP-1R inv ag: qHTS of GLP-1 Receptor Inverse Agonists (Inhibition Mode); 410,000 tested, 1.6% active; Potency, µM (titrated, usually from 38.3 µM), actives largely listed as inhibitors; AID 624417, 2012; Glucagon-like peptide 1 receptor (Homo sapiens), P43220; HEK293 GLP-1R CRE-luciferase, luminescence, 24 h; GLP-1R form is constitutively active; also: nearly all actives have a fitted effect of over 55% in size
#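 Stable HEK293 clone (constitutively active GLP-1R + cAMP-response luciferase); 200 cells/uL plated, 12 h pre-culture, compound 24 hr, 37 deg C/5% CO2; detection reagent 12 min RT; luminescence.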
# GLP1R ag: qHTS of GLP-1 Receptor Agonists; Potency, µM (top dose mostly 45.6 µM), actives largely listed as activators; Glucagon-like peptide 1 receptor (Homo sapiens), P43220; 380,000 tested, 0.007% active; HEK293 GLP-1R CRE-luciferase, luminescence, 4-6 h; cells express a hypersensitive GLP-1R form
# GLP1R cytotox: qHTS of GLP-1 Receptor Inverse Agonists: Cytotox Screen | HEK293 cAMP-luciferase reporter cells, luminescence, 24 h | Potency, µM (doses to about 38.3 µM), hits mostly inhibitors | 410,000 tested, 0.13% active | AID 624418, 2012;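 also: loss of luciferase light is scored as toxicity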
#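 To flag toxic compounds, the library was rerun on cells for 24 hr at 37 deg C and 5% CO2. Viability-linked luminescence was captured 12 min after adding luciferase detection reagent.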
# RORg inh: qHTS for inhibitors of ROR gamma transcriptional activity; Nuclear receptor ROR-gamma (Mus musculus), P51450; Drosophila S2 Gal4-RORgamma UAS-luciferase reporter, 20 h; Potency, µM (series often up to 53.6 µM), most hits filed as inhibitors; 310,000 tested, 5.4% active; also: nearly all actives have a fitted effect of over 60% in size
# Target sequence (P51450 whole entry, looked up, the tested form may be a part): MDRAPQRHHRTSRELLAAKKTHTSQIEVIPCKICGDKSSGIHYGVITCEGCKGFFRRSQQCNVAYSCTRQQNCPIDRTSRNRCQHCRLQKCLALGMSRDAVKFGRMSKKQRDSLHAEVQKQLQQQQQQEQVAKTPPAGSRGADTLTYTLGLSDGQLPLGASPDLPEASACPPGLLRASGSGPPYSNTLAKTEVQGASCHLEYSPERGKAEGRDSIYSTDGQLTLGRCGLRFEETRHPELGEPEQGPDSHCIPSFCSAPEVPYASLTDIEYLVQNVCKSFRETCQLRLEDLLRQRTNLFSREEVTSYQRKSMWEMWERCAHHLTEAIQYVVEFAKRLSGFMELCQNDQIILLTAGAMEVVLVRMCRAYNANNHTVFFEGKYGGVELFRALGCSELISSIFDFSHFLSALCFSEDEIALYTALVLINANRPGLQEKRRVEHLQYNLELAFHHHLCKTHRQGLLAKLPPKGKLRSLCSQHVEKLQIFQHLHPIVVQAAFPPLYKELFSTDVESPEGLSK
#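 Stably transfected Drosophila Schneider cells are the test system, with ROR gamma fused to Gal4 and luciferase under UAS control; luminescence is read after 20 hr of 700 uM copper sulfate induction at ambient temperature.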
# A number is an active result; – = inactive; ? = inconclusive; · = not tested or not shown; [ ] = dose if it differs, or a comment. Calls follow the shape of the dose curve; as a rule, active = well fitted curve in the direction sought with a large enough effect; inconclusive = small, poorly fitted or top-dose-only effect, or another doubt; inactive = no such curve, though single readings can be large; an effect the other way counts as inactive or inconclusive.
SMILES,Gal4-VP16 FLuc,GLP-1R inv ag,GLP1R ag,GLP1R cytotox,RORg inh
C[C@H](NC(=O)c1[nH]cnc1C(=O)Nc1ccc(Cl)cc1)C(=O)OC(C)(C)C,1.4µM,–,–,–,1µM
CCc1ccc(NC(=O)CSc2ccc3nnc(CCNS(=O)(=O)c4ccc(OC)cc4)n3n2)cc1,·,–,·,–,·
Cc1onc(-c2ccccc2)c1C(=O)NC(=S)Nc1sc2c(c1C#N)CCCC2,–,–,–,–,3.5µM
COc1cccc(C(=O)NCC(c2cccs2)N2CCc3ccccc32)c1 (centres undefined),·,?,–,–,·
Cc1cc(O)c(/C=N/Nc2cccc(Cl)c2)c(=O)o1,–,2.82µM,–,–,?
COC(=O)C/C=C\[C@@H](C)[C@@H](/C=N\O[C@@H](C)CN1CCCCc2nc(C)c(C)cc21)NS(=O)(=O)c1ccc(C)cc1,–[10 µM],·,·,·,–[10 µM]
OC(CN1CCCCC1)c1cc(-c2ccccc2)on1 (centres undefined),·,·,–,·,·
CCOc1ccc(CCNC(=O)Cn2ccc3cc(S(=O)(=O)N4CCCCCC4)ccc32)cc1,·,?,·,–,·
CCNC(=S)NN=C1c2ccccc2-c2ccccc21,3.16µM,?,–,?,1.78µM
Cc1c(C(=O)N/N=C/c2ccc(Cl)cc2)[nH]c2ccc(Cl)cc12,11µM,?,–,–,11µM
COc1cc(Cl)cc(/C=N\NC(=O)c2ccc3c(c2)OCO3)c1O,·,?,–,–,·
CCc1nnc(NC2=NCCC2)s1,18µM,–,–,–,–
O=C(N/N=C/c1cc2c(cc1Cl)OCO2)c1cccc(Br)c1,–,–,–,–,–
O=C1C=C[C@@H](O)[C@H]2[C@@H]3C(=O)N(c4cccc(Oc5ccccc5)c4)C(=O)[C@@H]3CC[C@H]12,–[10 µM],·,·,·,–[10 µM]
COC1C(O)CC(=O)OC(C)C/C=C/C=C/[C@@H](OC2CCC(N(C)C)C(C)O2)C(C)C[C@@H](CC=O)[C@@H]1O[C@H]1OC(C)[C@H](O[C@@H]2C[C@@](C)(O)C(O)C(C)O2)C(N(C)C)C1O (some centres undefined),–,·,·,·,–
Cc1cccc(C)c1N=C1C(=O)Nc2ccccc21,18µM,?,–,–,?
COC(=O)C/C=C\[C@@H](C)[C@@H](/C=N\O[C@@H]1O[C@H](COC(C)=O)[C@@H](OC(C)=O)[C@H](OC(C)=O)[C@H]1OC(C)=O)NS(=O)(=O)c1ccc(C)cc1,–[10 µM],·,·,·,–[10 µM]
Oc1ccccc1-c1cc(-c2ccc(F)cc2)n[nH]1,–,?,–,–,?
CC(=O)Nc1nc2c(F)cccc2s1,·,–,–,–,·
O=C(Oc1cccc2cccnc12)c1cccs1,2.8µM,?,–,–,1.6µM
COc1cccc2cc(C(C)N(CCCN3CCOCC3)C(=S)Nc3ccc(C)cc3)oc12 (centres undefined),–[10 µM],–,–,–,–
Nc1cc(S(=O)(=O)Nc2ccc(Cl)cc2)ccc1N1CCOCC1,16µM,?,–,–,–
COC(=O)c1ccc(NC(=O)c2nn(C)c3c2CS(=O)(=O)c2ccccc2-3)cc1,·,–,·,–,·
CCCN(C(=O)c1cc(S(=O)(=O)N2CCc3ccccc32)cn1C)c1ccc(OCC)cc1,·,?,·,–,·
FC(F)(F)c1cnc(-c2cnc(-c3ccncc3)nc2)c(Cl)c1,–,–,–,–,–
SMILES,Gal4-VP16 FLuc,GLP-1R inv ag,GLP1R ag,GLP1R cytotox,RORg inh
NC(=S)N/N=C/c1ccc(-c2cc(Cl)c(Cl)cc2Cl)o1,1.1µM,?,–,–,0.56µM
COc1cccc2cc(C(=O)NCc3ccccc3)c(=N)oc12,–,–,–,–,–
O=C(C(Cc1ccccc1)n1cccc1)N1CCN(Cc2ccccc2)CC1 (centres undefined),–,?,–,–,–
COc1ccc(C2c3[nH]c4ccc(OC)cc4c3CCN2C(=O)Nc2ccccc2)cc1 (centres undefined),·,5.62µM,·,–,·
CN(C)CCNC(=O)c1cccc2ccc(-c3ccc(-c4ccccc4)cc3)nc12,·,?,–,?,·
CCC1CCCCN1S(=O)(=O)c1ccc(C(=O)Nc2nnc(C3CC3)o2)cc1 (centres undefined),0.32µM,?,–,–,0.32µM
CNC(=O)C1CCC(Cn2c(=O)c3sccc3n(CC(=O)NCc3ccc(F)cc3)c2=O)CC1 (centres undefined),·,–,·,–,·
CC1CCCCC1NC(=O)NC(=O)COC(=O)c1nccnc1N (centres undefined),·,–,–,–,·
CCCNC(=S)Nc1ccc(Cl)cc1Cl,?,–,–,–,11µM
C=CCOC(=O)C(C(C)=O)C(NC(=O)OC)c1ccc2ccccc2c1 (centres undefined),–[10 µM],·,·,·,–[10 µM]
Cc1ccc(-n2c(=O)c3oc4ccccc4c3n(Cc3cccc(F)c3)c2=O)cc1C,·,?,·,–,·
CCN(CC)S(=O)(=O)c1cc([N+](=O)[O-])ccc1NNC(=O)Nc1ccc(Cl)c(Cl)c1,?,2.2µM,–,?,–
Cc1cccc(-c2n[nH]c(=S)n2/N=C/c2ccco2)c1,?,–,–,–,8.9µM
O=C(NCc1ccccc1)c1nc(S(=O)(=O)Cc2ccccc2)ncc1Cl,2.8µM,?,–,?,5µM
C[C@H](NC(=O)c1nc[nH]c1C(=O)NCC(=O)OCc1ccccc1)C(=O)OCc1ccccc1,–,–,–,–,?
O=C(NCc1cccnc1)c1ccc(COc2ccc3c(c2)CCC3)o1,20µM,–,–,?,–
Cc1ccc(OCC(=O)c2cc(C)c(C)cc2C)c([N+](=O)[O-])n1,?,–,–,–,11µM
Nc1nonc1-n1nnc(C(=O)N/N=C/c2ccccc2)c1CSc1ccccc1,–,–,–,–,–
Cc1cc(C)c(S(=O)(=O)c2ccccc2)c(OC(=O)c2c(F)cccc2F)n1,–,–,–,–,–
COc1ccc(OCC(=O)NNC(=S)NC(=O)c2ccc([N+](=O)[O-])cc2)cc1,5.6µM,–,–,–,5.6µM
O=C(NCc1ccc(Cl)cc1Cl)C1CCN(S(=O)(=O)c2ccc3c(c2)OCCCO3)CC1,–,7.94µM,–,–,–
COC(=O)c1ccc(C(=O)OC)c(NC(=O)c2c(-c3ccccc3)c(-c3ccccc3)nn(C)c2=O)c1,·,–,·,–,·
Cc1cccc(NC(=S)NNC(=O)CCn2cc(C)cn2)c1,1µM,–,–,–,0.11µM
CCn1c(CSCc2ccccc2)n[nH]c1=S,?,–,–,–,3.98µM
S=C(NCCN1CCOCC1)Nc1ccc(Cl)cc1Cl,–,–,–,–[1.53 µM],–
SMILES,Gal4-VP16 FLuc,GLP-1R inv ag,GLP1R ag,GLP1R cytotox,RORg inh
O=[N+]([O-])c1cc2ncccc2c2ncccc12,·,3.2µM,–,?,·
O=[N+]([O-])c1ccc(Sc2cc[n+]([O-])c3ccccc23)c([N+](=O)[O-])c1,17.8µM,–,–,–,11.2µM
Cc1ccc(-c2n[nH]c(=S)nc2-c2ccc(C)cc2)cc1,?,?,–,–,5µM
COc1ccc(CNC(=O)/C=C/c2ccco2)cc1OC,–,–,–,–,–
Cc1cccc(NC(=S)NC2CCCC2)n1,2.8µM,4.5µM,–,?,0.35µM
[O-][n+]1cccc2c(Br)cc(Br)c(O)c21,0.708µM,?,–,–,0.562µM
c1ccc(C(c2ccccc2)N2CCN(c3nc4ccccc4n4cnnc34)CC2)cc1,13µM,–,–,–,–
C=CCNc1nnc(SC2CC(=O)N(c3ccc(OCCC)cc3)C2=O)s1 (centres undefined),17.8µM,–,–,–,?
CC[C@@H](c1ccccc1)n1c(=O)n2n(c1=O)[C@H]1[C@H](O)[C@H]3O[C@@H]3/C(=N/OC/C=C(\C)CCC=C(C)C)[C@@H]1CC2,–[10 µM],·,·,·,–[10 µM]

# Source: PubChem (National Center for Advancing Translational Sciences (NCATS))
